Our source for the inhibition values is PubChem BioAssay AID1527 (The Scripps Research Institute Molecular Screening Center, 2009).

As a reminder, the inhibition is the drop in the measured response relative to a control, in per cent.

Each structure is given as a SMILES string. Hit rate of the full screen: of about 290,000 compounds, about 2,600 (0.9%) were called active. For the sample, actives were picked, then their nearest neighbours and some compounds at random. Unmarked numbers belong to inactive results.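 How the source made its calls: active means inhibition above the mean of all tested compounds plus 3 SD, cutoff set per screening run (cut at about 7.5% in these data); inactive means the rest.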

The subject of the assay is VIM-2 metallo-beta-lactamase (Pseudomonas aeruginosa). Description: VIM-2 metallo-beta-lactamase inhibitors, primary screen, biochemical, epi-absorbance readout, Pseudomonas aeruginosa enzyme (AID 1527).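 Further: red hydrolysis product quenches plate fluorescence so inhibitors raise well fluorescence; 0% = enzyme with DMSO and 100% = DMSO without enzyme.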 To be noted: purified VIM-2, nitrocefin hydrolysis, epi-absorbance fluorescence; at 5.6 µM; active compounds read high.
For `COc1ccc(C(=O)/C=C/c2cccnc2)c(OC)c1`, the inhibition is -1.09%.
In the case of `Cc1cc(=O)oc2c(C)c(OCC(=O)NCCc3ccc(S(N)(=O)=O)cc3)ccc12` it was 10.4% (active); in that of `COc1ccc2nc(/N=C(\N)NC(=O)Nc3ccccc3)nc(C)c2c1`, -0.81%.
In the case of `CN(C)CCCn1c(=O)n(Cc2ccccc2)c(=O)c2c3c(sc21)CCCCC3` it was -0.19%.
In the case of `Cc1nc(N=C(N)N)nc2c(C)cccc12` it was 8.56% (active); in that of `CC1CC(NC(=O)/C(C#N)=C/c2ccc[nH]2)CC(C)(C)C1` (configuration not stated), -3.17%; in that of `Cc1cccc(NC(=S)NC(=O)c2ccc(Br)o2)c1`, -1.38%.
In the case of `CCN(CC)c1ccc(NC(=O)CCc2nnc3ccc(N4CCCCC4)nn23)c(C)c1`, the inhibition is -1.16%.
In the case of `CCOC(=O)N1CCN(C(=O)C2CCN(S(=O)(=O)c3cc(Cl)ccc3OCC)CC2)CC1` it was -1.98%.
In the case of `CC(=O)c1cccc(NC(=O)C2CCCN(S(=O)(=O)c3cccc4nonc34)C2)c1` (configuration not stated) it was -0.2%; in that of `COc1ccc(CC(=O)N/N=C(\C)c2ccccn2)cc1`, -3.47%.
In the case of `COc1ccccc1N(C)C(=O)c1cc(S(=O)(=O)N2CCc3ccccc32)cn1C` it was -4.13%; in that of `COc1ccc(C(CNC(=O)COc2ccccc2OC)N2CCCCC2)cc1` (configuration not stated), -0.07%.
As to `CCOC(=O)C1(Cc2ccccc2C)CCCN(C(=O)CN2C(=O)CSC2=O)C1` (configuration not stated), the inhibition was -2.37%.
For the molecule `N#Cc1ccc(/C=C2\CCn3c2nc2cc(C(=O)O)ccc2c3=O)cc1`, the inhibition was 3.37%.
As to `CCn1cc(S(=O)(=O)c2cccc(C)c2)c(=O)c2cc(F)c(N3CCN(C)CC3)cc21`, the inhibition was 12.1% (active).
With `Cc1cccc(N(C)C(=O)c2cc3c(=O)[nH]c4ccc(C)cc4c3s2)c1`, the inhibition was -1.79%.
In the case of `O=C(NCCCN1CCOCC1)c1cc2c(s1)CCC2` it was -5.51%; in that of `Cc1ccccc1NC(=S)NC(=O)Cc1ccc(Cl)cc1`, -0.97%.
Regarding `O=c1[nH]c(-c2ccccc2)c(-c2ccccc2)[nH]1`, the inhibition is 13.9% (active).
As for `Cc1nc2sc(C(=O)c3ccccc3)c(N)c2c2c1CCCC2`, the inhibition is 2.15%.
For `CN(CC(=O)NCc1ccncc1)S(=O)(=O)c1ccc(Br)cc1`, the inhibition is -1.28%.
As for `CCC(CC)c1nnc(NS(=O)(=O)Cc2ccccc2)s1`, the inhibition is -1.98%.
In the case of `O=C1CC(C(F)(F)C(F)(F)C(F)(F)C(F)(F)F)=Nc2ccccc2N1` it was -4.82%; in that of `Cc1ccn2c(c1)nc(=O)c1cc(S(=O)(=O)N3CCC(C)CC3)ccc12`, 3.01%.
In the case of `CCCCNC(=O)c1ccccc1NC(=O)C1=C(C)OCCS1`, the inhibition was -1.59%.
In the case of `COc1ccc(C2=NS(=O)(=O)N(C)C(C(=O)N(C)Cc3ccccc3)=C2)cc1`, the inhibition is -0.5%.
In the case of `Cc1ccc2cc(/C=N/NC(=O)[C@@H]3CCCN3)c(Cl)nc2c1` it was 10.3% (active); in that of `O=C(COc1ccc2c3c(c(=O)oc2c1)CCCC3)NCC(O)c1ccccc1` (configuration not stated), 6.2%; in that of `CC(C)n1c(=O)[nH]c2cc(C(=O)Nc3ccccc3)ccc21`, -0.68%.
In the case of `CCOc1c(Br)cc(/C=C2\C(=O)N(CCC#N)N=C2C)cc1OC` it was 0.69%.
As to `C=CCn1c(-c2ccc3[nH]c(C)c(C)c3c2)n[nH]c1=S`, the inhibition was 5.39%.
In the case of `Cc1ccc(S(=O)(=O)N(C)C)cc1NC(=O)c1n[nH]c(=O)c2ccccc12` it was -0.87%; in that of `Nc1c(C(=O)c2cccs2)sc2nsc(SCCN3CCCCC3)c12`, 13.6% (active).
`O=C(NCC(=O)N1CCC2(CC1)NCCc1[nH]cnc12)c1ccc(Br)cc1`: the inhibition was 0.87%.
Turning to `CNc1nc2c(C)cccn2c(=O)c1C=Nc1ccc(OC)cc1`, the inhibition was 4.33%.
For `Cc1ccccc1C(CC(=O)c1cccs1)C(C#N)C#N` (configuration not stated), the inhibition was -2.96%.
In the case of `Nc1cc(N)nc(SCc2cccc(F)c2)n1` it was 3.79%; in that of `CCc1cc(C(=O)c2ccc(OC)cc2)c(NC(=O)CN2CCN(C)CC2)s1`, 7.76% (active); in that of `CCOC(=O)C1(Cc2ccccc2C)CCCN(S(C)(=O)=O)C1` (configuration not stated), 2.72%.
In the case of `CCOC(=O)c1oc2c(CN3CCN(C)CC3)c(O)ccc2c(=O)c1-c1ccc(Br)cc1` it was 2.09%; in that of `COc1cc(C)cc(CN2CCC(Cc3ccccc3)CC2)c1O`, -1.32%; in that of `Cc1cc(=O)oc2cc(OCCC[n+]3ccccc3)ccc12`, 8.33% (active).
In the case of `Cc1nccc(-c2ccc(-n3c(C)ccc3C)cc2)n1` it was -2.42%; in that of `c1ccc(Nc2nc(N3CCOCC3)c3ccccc3n2)cc1`, -0.89%; in that of `O=C(Nc1ccc(S(=O)(=O)N2CCCCCC2)cc1)c1c(F)cccc1F`, -0.68%.
For `CNC(=O)c1cccc2nc3ccccc3nc12`, the inhibition was 12.2% (active).
In the case of `Cc1nn(C)c(Oc2ccccc2)c1CCNS(=O)(=O)c1ccc(F)cc1` it was -2.13%; in that of `CCN(CCn1cccn1)Cc1nc(-c2ccc(C(=O)OC)cc2)no1`, 0.55%.
In the case of `c1ccc(-c2cc(-c3nnc4sc(-c5ccccn5)nn34)[nH]n2)cc1` it was 6.5%.
As to `COC(=O)c1ccc(NC(=O)CSc2nnc(C3CC3)n2C)cc1`, the inhibition was -2.19%.
In the case of `CC(CC(=O)N1CCN(c2ccccc2)CC1)S(=O)(=O)c1ccc2c(c1)NC(=O)CS2` (configuration not stated) it was -2.34%; in that of `CCCc1nn2c(=O)cc(CSCC(=O)Nc3cccc(C)c3)nc2s1`, 0.24%; in that of `CCC1CCCCN1CCCNC(=O)Cn1nc(-c2ccccc2)ccc1=O` (configuration not stated), -1.79%.
In the case of `COc1ccc(-n2c(-c3ccc(OC)c(OC)c3)n[nH]c2=S)cc1` it was 9.11% (active).
Regarding `Cc1cc(-c2ccc(/C=N/n3cnnc3)o2)c([N+](=O)[O-])cc1C`, the inhibition was 41.5% (active).
In the case of `CC(C)c1ccc2oc(=O)cc(CN3CCN(Cc4ccccc4)CC3)c2c1` it was -0.17%; in that of `COc1cccc(CNC(=O)Cn2c(=O)oc3cc(S(=O)(=O)N4CCCCC4)ccc32)c1`, -0.65%.
In the case of `COCCCNC(=S)NNC(=O)C(O)(c1ccccc1)c1ccccc1` it was 2.9%.
In the case of `CC(C(=O)NC1CCCCC1)N1C(=O)c2cccc3cccc1c23` (configuration not stated) it was 0.01%; in that of `O=C(NCCCc1ccccc1)C(=O)NCC1OCCN1S(=O)(=O)c1ccccc1` (configuration not stated), -2.36%; in that of `C/C(=N\Nc1ccc(S(N)(=O)=O)cc1[N+](=O)[O-])c1cccs1`, 11.9% (active).
`CCOc1ccccc1-c1nc(CN2CCC(C(=O)N3CCOCC3)CC2)c(C)o1`: the inhibition was -1.39%.
Regarding `Cc1cccc(CS(=O)(=O)c2ncc(Cl)c(C(=O)Nc3ccc(F)cc3)n2)c1`, the inhibition was -3.25%.
In the case of `COc1ccc2c(c1OC)C(=O)N(c1ccc(O)cc1)C2` it was -1.4%; in that of `N=c1oc2ccccc2cc1C(=O)NCc1ccccc1`, -0.7%.
Take `COc1ccccc1OCCn1c(SCC(N)=O)nc2ccccc21`: the inhibition was -0.1%.
In the case of `COc1cccc(/C=C2\Sc3ccc(C(=O)NCC4CCCO4)cc3N(C)C2=O)c1` (configuration not stated) it was 2.03%.
Take `CCCNC(=O)CCc1c(C)nc2c(c(C)nn2-c2ccccc2)c1C`: the inhibition was -3.85%.
Regarding `COc1ccc(OC)c(-n2c(-c3ccn[nH]3)n[nH]c2=S)c1`, the inhibition was -0.56%.
Take `Cc1nn2c3cc(N4CCOCC4)ccc3nc2c2ccccc12`: the inhibition was 10.9% (active).
Consider `O=C(c1ccco1)N1CCN(C(=O)c2cc(-c3ccccc3F)no2)CC1`, for which the inhibition was -2.41%.
Consider `Cc1cc(Cl)c2oc(C(=O)NC(C)c3ccncn3)c(C)c2c1` (configuration not stated), for which the inhibition is -1.68%.
For the molecule `O=C(NCCN1CCN(Cc2ccccc2)CC1)c1cc2c(=O)[nH]c3ccccc3c2s1`, the inhibition is 7.06%.
On to `Oc1ccc(-c2cccc(-c3ccc(O)cc3)c2)cc1`, for which the inhibition was -2.2%.
In the case of `CCOc1cc(/C=C2\SC(N3CCCCC3)=NC2=O)ccc1O` it was 14.9% (active); in that of `COc1ccccc1C(=O)Nc1ccnn1C1CCN(C(=O)C(C)(C)C)CC1`, -0.24%; in that of `Cn1c(-c2sccc2OCc2cccc(C(F)(F)F)c2)n[nH]c1=S`, 27% (active).
In the case of `O=C(Nn1c(SCc2ccc([N+](=O)[O-])cc2)nc2ccccc2c1=O)c1ccc(F)cc1` it was 1.03%; in that of `C/C(=N\Nc1ncc(Cl)cc1Cl)c1cccs1`, -1.51%; in that of `COC(=O)Cc1cc(=O)oc2c(C)c(O)ccc12`, -5.11%.
In the case of `CCCCn1c(-c2cccc(C)c2)nc2cc3[nH]c(=O)c(C(C)C)nc3cc21` it was -2.3%.
With `CCN(CC)CCCNC(=O)c1c(O)c2cc(F)cc3c2n(c1=O)C(C)CC3` (configuration not stated), the inhibition was 8.41% (active).
For the molecule `O=C(NNC(=S)NCCCN1CCOCC1)c1ccncc1`, the inhibition was 6.22%.
In the case of `CCN1CCN(C(=O)Cn2nc(C)n3c(cc4c(OC)cccc43)c2=O)CC1` it was 28.3% (active).
As to `O=C(CCCCCn1c(=S)[nH]c2cc3c(cc2c1=O)OCO3)N1CCN(c2ccc(F)cc2)CC1`, the inhibition is -4.83%.
`CC(CCc1ccccc1)NC(=O)c1cnc(Cl)c(Cl)c1` (configuration not stated): the inhibition was -3.59%.
`COc1ccc(N2CCN(C(=O)c3ccccc3NC(=O)C3=C(C)OCCS3)CC2)cc1`: the inhibition was -0.86%.
For `O=C(Oc1c(-c2ccco2)oc2ccccc2c1=O)c1cccnc1`, the inhibition was 0.08%.
As to `Cc1cc(NC(C)C)n2c(nc3ccccc32)c1C#N`, the inhibition is 6.91%.
In the case of `CCOC(=O)C1CCN(c2ncnc3c2oc2ccc(Br)cc23)CC1` it was -2.16%; in that of `O=C(/C=C/c1cccc(C(F)(F)F)c1)N1CCN(c2ccccn2)CC1`, -1.71%.
In the case of `CCCn1c(SCC(N)=O)nnc1C(C)C` it was -1.77%.
As to `Cc1ccc(NC(=O)C2CC2c2ccccc2)cc1` (configuration not stated), the inhibition is -1.58%.
As to `CCCc1ccc(OCCNC(=O)c2ccco2)cc1`, the inhibition was 33.4% (active).
Regarding `Cc1ccc2c(=O)cc(C(=O)NCCc3ccc(S(N)(=O)=O)cc3)oc2c1C`, the inhibition is 5.69%.
In the case of `Cc1[nH]n(-c2ccccc2)c(=O)c1N=Nc1ccccc1C(=O)N1CCCCC1` it was -0.74%; in that of `CCS(=O)(=O)N1CCC(N2CCN(c3ccccc3)CC2)CC1`, -1.31%.
With `O=C(NCCOc1ccccc1F)Nc1ccc(Br)cc1`, the inhibition is -1.38%.
In the case of `Cc1nn(-c2ccccc2)c(C)c1NC(=O)COc1ccc(Cl)cc1Cl` it was -1.49%; in that of `O=c1c2ccccc2oc2nc3n(c(=O)c12)CCCS3`, 8.39% (active).
In the case of `COc1ccc(C(=O)Nc2ccc(C3(C#N)CCCC3)cc2)cc1OC` it was -1.46%; in that of `CSc1cccc(NC(=O)CN2C(=O)COc3ccc(S(=O)(=O)N4CCOCC4)cc32)c1`, -1.26%.
As to `O=C(/C=C/c1ccc2c(c1)OCCO2)c1ccc(O)cc1`, the inhibition is 0.15%.
In the case of `CN(Cc1ccco1)S(=O)(=O)c1nnc(NC(=O)c2ccccc2)s1` it was -2.48%.
In the case of `O=[N+]([O-])c1ccccc1/C=C/CN1CCCC(CO)C1` (configuration not stated) it was -0.68%; in that of `Cc1cccnc1CC(C)NC(=O)c1cc(COc2cncc(Cl)c2)on1` (configuration not stated), -1.87%.
As for `Cc1nnc(SCC(=O)Nc2cccc(N)c2)n1-c1ccccc1`, the inhibition was -2.64%.
In the case of `Fc1ccc(-c2ccc(CNCc3ccccn3)o2)cc1Cl` it was 38% (active).
With `COc1ccc(COC(=O)c2ccc(Cl)c(S(=O)(=O)N3CCOCC3)c2)cc1F`, the inhibition was -3.64%.
As for `COc1ccc(C(C(=O)NC2CCCCC2)N(C(=O)c2snc(C(N)=O)c2N)c2ccccc2OC)cc1` (configuration not stated), the inhibition was -3.87%.
Regarding `CCOC(=O)c1ccc2c(c1)nc(C)n2CC`, the inhibition was -4.24%.
